# Laboratory results from PubChem BioAssay (Tox21).
# A number with no mark means an inactive call. Records with an inconclusive call do not appear. A call without a number means that no potency is given here. Calls of active or inactive are those of the source. Unless noted, calls come from the whole dose curve; as a rule, active = well fitted curve in the direction sought with a large enough effect in the repeat runs; inconclusive = weak or mixed curves; inactive = no such curve, though single readings can be large; an effect the other way counts as inactive or inconclusive.
# Key:
# [1] = target: Thyrotropin-releasing hormone receptor (Homo sapiens) (UniProt P34981); experiment: qHTS assay to identify small molecule agonists of the thyrotropin-releasing hormone receptor (TRHR) signaling pathway (AID 1346891; calls by dose curve; note: series mostly up to about 58 µM)
# Thyrotropin-releasing hormone receptor (Homo sapiens), sequence (P34981 whole entry, looked up): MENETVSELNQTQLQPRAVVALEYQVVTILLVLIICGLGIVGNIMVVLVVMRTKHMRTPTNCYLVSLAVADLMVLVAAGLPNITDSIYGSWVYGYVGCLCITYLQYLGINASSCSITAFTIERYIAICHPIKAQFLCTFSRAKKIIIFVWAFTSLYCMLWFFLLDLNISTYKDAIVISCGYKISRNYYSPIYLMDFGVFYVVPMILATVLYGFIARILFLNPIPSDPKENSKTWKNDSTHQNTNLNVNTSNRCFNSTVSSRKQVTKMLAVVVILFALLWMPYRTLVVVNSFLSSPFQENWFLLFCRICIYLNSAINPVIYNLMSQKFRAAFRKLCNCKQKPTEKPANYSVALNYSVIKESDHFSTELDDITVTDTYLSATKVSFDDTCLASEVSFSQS
# Summary of the method: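 Screening of agonists relied on calcium signalling in HEK293 cells expressing human TRHR: dye loading 2 h at 37 °C preceded compound addition and a 3-min fluorescence time course.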
# [2] = Caspase-3/7 induction in HepG2 cells by small molecules, qHTS assay (AID 1346978); note: nearly all actives have a fitted effect of over 15% in size; note: potency is the fitted concentration of half-maximal effect
# Summary of the method: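 Caspase-3/7 induction was measured by Caspase-Glo 3/7 luminescence (30 min, room temperature) after a 17 hr compound exposure of wild-type HepG2 cells seeded at 2,000 per well and pre-incubated 5 hr.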
# [3] = Caspase-3/7 induction in CHO-K1 cells by small molecules, qHTS cell viability counter screen (AID 1346979); note: nearly all actives have a fitted effect of over 35% in size; note: potency is the fitted concentration of half-maximal effect
# Summary of the method: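 CellTiter-Fluor viability check, qHTS format: wild-type CHO-K1, 16hr compound treatment, 1hr reagent incubation, fluorescence read.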
# [4] = Caspase-3/7 induction in CHO-K1 cells by small molecules, qHTS assay (AID 1346980); note: nearly all actives have a fitted effect of over 15% in size; note: potency is the fitted concentration of half-maximal effect
# Summary of the method: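 Luminescent Caspase-Glo 3/7 read (30min, room temperature) quantified apoptosis induction. Cells were wild-type CHO-K1, treated with compound for 17hr at 37 C and 5% CO2.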
# [5] = Caspase-3/7 induction in HepG2 cells by small molecules, qHTS cell viability counter screen (AID 1346981); note: nearly all actives have a fitted effect of over 30% in size; note: potency is the fitted concentration of half-maximal effect
# Summary of the method: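 In this quantitative HTS counter screen, compounds delivered in DMSO were left on unmodified HepG2 cells for 16 hr at 37 C. Viability was then determined fluorometrically with CellTiter-Fluor, in parallel with caspase-3/7 induction in the same wells.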
# [6] = target: Nuclear receptor subfamily 1 group I member 2 (Homo sapiens) (UniProt O75469); experiment: Human pregnane X receptor (PXR) small molecule agonists, qHTS assay (AID 1346982); note: nearly all actives have a fitted effect of over 35% in size; note: potency is the fitted concentration of half-maximal effect
# Nuclear receptor subfamily 1 group I member 2 (Homo sapiens), sequence (O75469 whole entry, looked up): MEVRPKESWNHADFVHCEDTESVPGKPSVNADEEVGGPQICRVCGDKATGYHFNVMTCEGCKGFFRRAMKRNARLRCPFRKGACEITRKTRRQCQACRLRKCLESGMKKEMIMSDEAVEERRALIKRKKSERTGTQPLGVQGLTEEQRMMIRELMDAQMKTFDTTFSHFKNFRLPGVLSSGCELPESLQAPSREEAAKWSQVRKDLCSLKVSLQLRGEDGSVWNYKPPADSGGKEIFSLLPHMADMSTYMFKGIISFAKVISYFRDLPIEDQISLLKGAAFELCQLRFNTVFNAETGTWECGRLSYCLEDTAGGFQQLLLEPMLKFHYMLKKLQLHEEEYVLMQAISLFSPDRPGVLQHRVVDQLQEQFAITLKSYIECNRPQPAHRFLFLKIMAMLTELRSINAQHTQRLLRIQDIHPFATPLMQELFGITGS
# Summary of the method: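 Reporter HepG2 cells expressing PXR-Luc are cultured in charcoal-stripped FBS (5%), treated with compounds for 24 hr at 37 C, and assayed by ONE-Glo luminescence after 30 min at room temperature.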
# [7] = Human pregnane X receptor (PXR) small molecule agonists, qHTS cell viability counter screen (AID 1346977); note: nearly all actives have a fitted effect of over 50% in size; note: potency is the fitted concentration of half-maximal effect
# Summary of the method: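 Tox21 qHTS format; PXR-Luc HepG2, 2,000/well, charcoal-stripped FBS 5%. Cpd exposure 24hr. Read: CellTiter-Fluor fluorescence, multiplexed with luciferase.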
# [8] = target: Nuclear receptor subfamily 1 group I member 2 (Rattus norvegicus) (UniProt Q9R1A7); experiment: Rat pregnane X receptor (rPXR) activation by small molecules, qHTS assay (AID 1346983); conditions: rPXR luciferase reporter cells, One-Glo luminescence, 24 h; max activation: active compounds read high; note: nearly all actives have a fitted effect of over 20% in size
# Nuclear receptor subfamily 1 group I member 2 (Rattus norvegicus), sequence (Q9R1A7 whole entry, looked up): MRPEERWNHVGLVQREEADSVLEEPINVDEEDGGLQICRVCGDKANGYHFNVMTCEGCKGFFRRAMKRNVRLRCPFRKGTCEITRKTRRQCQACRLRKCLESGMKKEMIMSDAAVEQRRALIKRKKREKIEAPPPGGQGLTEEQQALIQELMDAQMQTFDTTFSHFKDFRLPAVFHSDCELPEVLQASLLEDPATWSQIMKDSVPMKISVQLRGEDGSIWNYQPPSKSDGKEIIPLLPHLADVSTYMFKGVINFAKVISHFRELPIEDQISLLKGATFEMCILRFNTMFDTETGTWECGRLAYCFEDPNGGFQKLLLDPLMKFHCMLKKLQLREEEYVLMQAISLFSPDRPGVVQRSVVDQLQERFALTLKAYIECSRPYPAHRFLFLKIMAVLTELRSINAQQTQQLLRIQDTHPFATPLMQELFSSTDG
# Summary of the method: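 Luminescent readout (One-Glo luciferase, 30 min room temperature) followed 24 hr compound treatment at 37 C of rPXR cells plated 2,000 per well and preincubated 5hr; qHTS format with compounds delivered in DMSO.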
# [9] = target: Nuclear receptor subfamily 1 group I member 2 (Homo sapiens) (UniProt O75469); experiment: Human pregnane X receptor (PXR) activation by small molecules, qHTS assay (AID 1346985); note: nearly all actives have a fitted effect of over 40% in size
# Summary of the method: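 DPX-2 cells (HepG2 co-transfected with a PXR response element and a CYP3A4-promoter luciferase construct) were seeded at 2,000 per well, rested 5 hr at 37C, then exposed to DMSO-dissolved compounds for 24 hr. Activation was read as luciferase luminescence.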
# [10] = target: Nuclear receptor subfamily 1 group I member 2 (Homo sapiens) (UniProt O75469); experiment: CYP3A4 induction through human pregnane X receptor (PXR) by small molecules, qHTS assay (AID 1346984); note: nearly all actives have a fitted effect of over 40% in size; note: potency is the fitted concentration of half-maximal effect
# Summary of the method: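 Induction measured in HepG2-based DPX-2 cells co-expressing human PXR and a CYP3A4 promoter-driven luciferase. After a 24-hour compound exposure, cells received CYP3A4 luciferin substrate at 3uM final for 3 hours, and light output was then recorded.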
SMILES,Potency [1],Potency [2],Potency [3],Potency [4],Potency [5],Potency [6],Potency [7],max activation [8] [%],Potency [9],Potency [10]
CC(C)=CC(=O)C=C(C)C,inactive,inactive,inactive,inactive,inactive,inactive,–,–,–,–
OCCN1CCN(CCCN2c3ccccc3Sc3ccc(Cl)cc32)CC1,inactive,–,29.8 µM (active),–,26.6 µM (active),10.6 µM (active),29.8 µM (active),5.45,inactive,–
Oc1cccc(Nc2ccccc2)c1,inactive,inactive,inactive,inactive,inactive,63.8 µM (active),–,–,–,–
O=c1cc(-c2ccccc2)oc2ccc3ccccc3c12,inactive,–,54.5 µM (active),inactive,–,2.43 µM (active),inactive,–,–,–
CN1CCCN=C1COC(=O)C(O)(c1ccccc1)C1CCCCC1 (configuration not stated),inactive,inactive,inactive,inactive,inactive,inactive,–,-0.811,inactive,–
CC1(C)[C@H](C(=O)O)N2C(=O)C[C@H]2S1(=O)=O,inactive,inactive,inactive,inactive,inactive,–,–,–,–,–
Nc1nc2ccc([N+](=O)[O-])cc2s1,inactive,inactive,47.2 µM (active),inactive,61.1 µM (active),30.6 µM (active),–,–,–,–
CC(C)(C)C(=O)C(=O)O,inactive,inactive,inactive,inactive,inactive,–,–,–,–,–
O=c1[nH]ncc2ccccc12,inactive,inactive,inactive,inactive,inactive,inactive,–,–,–,–
CCOC(=O)c1ccc(I)cc1,inactive,inactive,inactive,inactive,inactive,inactive,–,–,–,–
Cc1ccc(Cl)c(Nc2ccccc2C(=O)O)c1Cl,inactive,inactive,inactive,inactive,inactive,inactive,–,0.813,inactive,inactive
CN1C[C@H](C(=O)N[C@]2(C)O[C@@]3(O)[C@@H]4CCCN4C(=O)[C@H](Cc4ccccc4)N3C2=O)C[C@@H]2c3cccc4[nH]cc(c34)C[C@H]21,inactive,–,26.6 µM (active),–,26.6 µM (active),10.6 µM (active),21.1 µM (active),–,–,–
CC(CN(C)C)C(C)(O)Cc1ccc(Cl)cc1 (configuration not stated),inactive,–,inactive,inactive,inactive,inactive,inactive,-1.26,inactive,–
CC1=C(CC=O)C(C)(C)CCC1,inactive,inactive,inactive,inactive,inactive,24.3 µM (active),–,–,–,–
CC(=O)OCCN(CCOC(C)=O)c1ccc(N=Nc2ccc([N+](=O)[O-])cc2C#N)cc1,inactive,inactive,54.5 µM (active),inactive,–,–,–,–,–,–
CC(C)C[C@H](NC(=O)[C@H](CCc1ccccc1)NC(=O)CN1CCOCC1)C(=O)N[C@@H](Cc1ccccc1)C(=O)N[C@@H](CC(C)C)C(=O)[C@@]1(C)CO1,inactive,–,0.0944 µM (active),0.0473 µM (active),–,0.0376 µM (active),0.075 µM (active),–,–,–
Clc1cc(Cl)nc(Cl)n1,inactive,inactive,inactive,inactive,inactive,inactive,–,–,–,–
CCCCC(CC)CN (configuration not stated),inactive,inactive,inactive,inactive,inactive,–,–,–,–,–
C=CCc1ccccc1OCC(O)CNC(C)C (configuration not stated),inactive,–,inactive,inactive,inactive,inactive,inactive,–,–,–
CCOC(=O)[C@H](CCc1ccccc1)N[C@@H](C)C(=O)N(CC(=O)O)C1Cc2ccccc2C1,inactive,–,inactive,inactive,inactive,11.9 µM (active),inactive,–,–,–

SMILES,Potency [1],Potency [2],Potency [3],Potency [4],Potency [5],Potency [6],Potency [7],max activation [8] [%],Potency [9],Potency [10]
CC(C)COCC(CN(Cc1ccccc1)c1ccccc1)N1CCCC1 (configuration not stated),inactive,–,29.8 µM (active),–,29.8 µM (active),–,29.8 µM (active),–,–,–
Cc1ccc2c(Br)cc(Br)c(O)c2n1,inactive,inactive,21.1 µM (active),inactive,inactive,11.9 µM (active),–,-3.38,–,inactive
CNC(=O)c1cnn(-c2nc(N)c3ncn([C@@H]4O[C@H](CO)[C@@H](O)[C@H]4O)c3n2)c1,inactive,–,inactive,inactive,inactive,inactive,inactive,–,–,–
COC(=O)[C@H]1[C@H]2C[C@@H]3c4[nH]c5cc(OC)ccc5c4CCN3C[C@H]2C[C@@H](OC(=O)/C=C/c2ccc(O)c(OC)c2)[C@@H]1OC,inactive,–,26.6 µM (active),inactive,–,11.9 µM (active),23.7 µM (active),–,–,–
CCCCCCCCCCCCCCN(CCO)CCO,inactive,30.6 µM (active),27.3 µM (active),inactive,68.6 µM (active),12.2 µM (active),–,–,–,–
C[C@@H]1CN(CCCn2c3ccccc3c3ccccc32)C[C@H](C)N1,inactive,–,29.8 µM (active),–,29.8 µM (active),inactive,29.8 µM (active),-9.24,–,–
CCCCCCCCC(CCCCCC)C(=O)O (configuration not stated),inactive,–,inactive,inactive,inactive,inactive,inactive,–,–,–
Cc1ccccc1N=C(N)Nc1ccccc1C,inactive,–,inactive,inactive,inactive,inactive,inactive,–,–,–
OC[C@H]1O[C@@H](n2cnc3c(=S)nc[nH]c32)[C@H](O)[C@@H]1O,inactive,inactive,inactive,inactive,inactive,11.9 µM (active),–,-1.15,inactive,inactive
Nc1cccc2c1CN(C1CCC(=O)NC1=O)C2=O (configuration not stated),inactive,inactive,inactive,inactive,inactive,inactive,–,-1,inactive,–
O=C(/C=C/c1ccc(O)c(O)c1)O[C@@H]1C[C@@](OC(=O)/C=C/c2ccc(O)c(O)c2)(C(=O)O)C[C@@H](O)[C@@H]1O,inactive,inactive,inactive,inactive,inactive,inactive,–,-5.53,inactive,inactive
CC1CC(OC(=O)C(O)c2ccccc2)CC(C)(C)N1C (configuration not stated),inactive,inactive,inactive,inactive,inactive,–,–,–,–,–
OC(CCN1CCCC1)(c1ccccc1)C1CCCCC1 (configuration not stated),inactive,inactive,inactive,inactive,inactive,–,–,–,–,–
C1C[C@@H]2[C@H]3CC[C@H](C3)[C@@H]2C1,inactive,–,inactive,inactive,inactive,inactive,inactive,–,–,–
C[C@@H](O[C@H]1OCCN(Cc2n[nH]c(=O)[nH]2)[C@H]1c1ccc(F)cc1)c1cc(C(F)(F)F)cc(C(F)(F)F)c1,inactive,33.5 µM (active),29.8 µM (active),inactive,29.8 µM (active),–,–,–,–,–
CN1CC(=O)N2[C@H](c3ccc4c(c3)OCO4)c3[nH]c4ccccc4c3C[C@@H]2C1=O,inactive,–,–,inactive,inactive,–,inactive,0.614,–,–
CCCCN(CCN(CCCC)C(=O)N1CCOCC1)C(=O)N1CCOCC1,inactive,inactive,inactive,inactive,inactive,–,–,–,–,–
C=CC(C)(CCC=C(C)C)OC(=O)CC(C)C (configuration not stated),inactive,–,inactive,inactive,inactive,inactive,inactive,–,–,–
O=C(O)c1ccc(OCCCOc2ccc(C(=O)O)cc2)cc1,inactive,–,inactive,inactive,inactive,inactive,inactive,-2.11,inactive,inactive
N#CCc1ccc(Cl)cc1Cl,inactive,inactive,inactive,inactive,inactive,inactive,–,–,–,–

SMILES,Potency [1],Potency [2],Potency [3],Potency [4],Potency [5],Potency [6],Potency [7],max activation [8] [%],Potency [9],Potency [10]
CCCCCCCCOc1ccc(C(=O)O)cc1,inactive,–,–,inactive,inactive,60.4 µM (active),–,–,–,–
Oc1ccc(Cl)c2cccnc12,inactive,inactive,6.68 µM (active),6.68 µM (active),inactive,–,–,-0.0207,inactive,2.51 µM (active)
CC1=C(Br)C(=O)C(Br)=C/C1=C(/c1ccccc1S(=O)(=O)O)c1cc(Br)c(O)c(Br)c1C,inactive,–,18.6 µM (active),inactive,37 µM (active),inactive,–,–,–,–
O=C(CCc1ccc(O)cc1)c1c(O)cc(O)cc1O,inactive,inactive,–,inactive,inactive,–,–,–,–,–
C=C/C(C)=C/C/C=C(\C)CCC=C(C)C,inactive,–,–,inactive,inactive,27.3 µM (active),–,–,–,–
CCCCCCCCCCC(=O)O,inactive,inactive,–,inactive,inactive,–,–,–,–,–
Cc1cscn1,–,inactive,inactive,inactive,inactive,inactive,inactive,–,–,–
O=Cc1c2ccccc2c(Cl)c2ccccc12,–,inactive,23.7 µM (active),inactive,inactive,inactive,inactive,–,–,–
C=C(C)C(=O)OCCCCCCCCCCCCC,inactive,–,inactive,inactive,inactive,inactive,–,–,–,–
Nc1nnc(-c2ccc([N+](=O)[O-])o2)o1,–,inactive,54.5 µM (active),inactive,68.6 µM (active),inactive,27.3 µM (active),–,–,–
CC(C)(O)c1ccc(CNC(=O)c2cccnc2Oc2ccc3nonc3c2)cc1,inactive,inactive,–,inactive,–,inactive,–,–,–,–
C[C@@]12CCC[C@H]1[C@@H]1CC[C@H]3C[C@@H](O)CC[C@]3(C)[C@H]1CC2,inactive,inactive,–,inactive,inactive,–,–,–,–,–
CC1=Nc2ccc3ccccc3c2C1(C)C,inactive,inactive,–,inactive,–,30.6 µM (active),–,–,–,–
CC(C)(C)CC(=O)OCC(=O)[C@@]1(O)CC[C@H]2[C@@H]3CCC4=CC(=O)C=C[C@]4(C)[C@H]3[C@@H](O)C[C@@]21C,inactive,inactive,–,inactive,inactive,–,–,–,–,–
O=C1c2ccccc2C(=O)N1CCc1noc(-c2ccc(CN3CCCCCC3)s2)n1,inactive,inactive,–,inactive,–,14.1 µM (active),–,–,–,–
C=C(C)C(=O)OCCOCCOC(=O)C(=C)C,inactive,–,inactive,inactive,inactive,inactive,–,–,–,–
C(=C\c1ccccc1)/c1ccccc1,inactive,–,inactive,inactive,inactive,inactive,–,–,–,–
CC1CC(C)C(=O)C1=O (configuration not stated),inactive,inactive,–,inactive,inactive,inactive,–,–,–,–
